The text below walks through data of PubChem BioAssay (Tox21).

Records with an inconclusive call do not appear. Active and inactive are the calls of the source. Unless noted, calls come from the whole dose curve; as a rule, active = well fitted curve in the direction sought with a large enough effect in the repeat runs; inconclusive = weak or mixed curves; inactive = no such curve, though single readings can be large; an effect the other way counts as inactive or inconclusive.

Assay [1] in a line: qHTS assay for identifying genotoxic compounds that show differential cytotoxicity against isogenic chicken DT40 cell lines with known DNA damage response pathways - wild type cell line (AID 743012). Note: nearly all actives have a fitted effect of over 60% in size. Put shortly:
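Using parental DT40 (300 cells/well), compounds delivered in DMSO incubate 40 h at 37 C/5% CO2. CellTiter-Glo reagent then stands 30 min at room temperature, and luminescence gives cell viability.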
(In general: Quantitative high-throughput screening tests each substance at several concentrations.)

Assay [2] can be described thus: qHTS assay for identifying genotoxic compounds that show differential cytotoxicity against isogenic chicken DT40 cell lines with known DNA damage response pathways - Rev3 mutant cell line (AID 743014). Note: nearly all actives have a fitted effect of over 55% in size. Note: potency is the fitted concentration of half-maximal effect.
Assay [3] in a line: qHTS assay for identifying genotoxic compounds that show differential cytotoxicity against isogenic chicken DT40 cell lines with known DNA damage response pathways - Rad54/Ku70 mutant cell line (AID 743015). Note: nearly all actives have a fitted effect of over 60% in size.
Assay [4] can be described thus: qHTS assay to identify small molecule antagonists of the androgen receptor (AR) signaling pathway - cell viability counter screen (AID 743033; note: nearly all actives have a fitted effect of over 45% in size).
Assay [5] deals with Androgen receptor (Homo sapiens) (UniProt P10275). Description: qHTS assay to identify small molecule antagonists of the androgen receptor (AR) signaling pathway (AID 743035; active = well fitted inhibition curve with a large enough effect in the signal ratio in the repeat runs, not every such curve was filed as active; the % refers to the signal ratio). The procedure, abridged: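 Using qHTS, AR-UAS-bla GripTite HEK293 cells received compound, then R1881, and were cultured 16 h at 37C/5% CO2 before a 2 h room-temperature LiveBLAzer B/G FRET substrate step and fluorescence measurement.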
Sequence of Androgen receptor (Homo sapiens) (P10275 whole entry, looked up): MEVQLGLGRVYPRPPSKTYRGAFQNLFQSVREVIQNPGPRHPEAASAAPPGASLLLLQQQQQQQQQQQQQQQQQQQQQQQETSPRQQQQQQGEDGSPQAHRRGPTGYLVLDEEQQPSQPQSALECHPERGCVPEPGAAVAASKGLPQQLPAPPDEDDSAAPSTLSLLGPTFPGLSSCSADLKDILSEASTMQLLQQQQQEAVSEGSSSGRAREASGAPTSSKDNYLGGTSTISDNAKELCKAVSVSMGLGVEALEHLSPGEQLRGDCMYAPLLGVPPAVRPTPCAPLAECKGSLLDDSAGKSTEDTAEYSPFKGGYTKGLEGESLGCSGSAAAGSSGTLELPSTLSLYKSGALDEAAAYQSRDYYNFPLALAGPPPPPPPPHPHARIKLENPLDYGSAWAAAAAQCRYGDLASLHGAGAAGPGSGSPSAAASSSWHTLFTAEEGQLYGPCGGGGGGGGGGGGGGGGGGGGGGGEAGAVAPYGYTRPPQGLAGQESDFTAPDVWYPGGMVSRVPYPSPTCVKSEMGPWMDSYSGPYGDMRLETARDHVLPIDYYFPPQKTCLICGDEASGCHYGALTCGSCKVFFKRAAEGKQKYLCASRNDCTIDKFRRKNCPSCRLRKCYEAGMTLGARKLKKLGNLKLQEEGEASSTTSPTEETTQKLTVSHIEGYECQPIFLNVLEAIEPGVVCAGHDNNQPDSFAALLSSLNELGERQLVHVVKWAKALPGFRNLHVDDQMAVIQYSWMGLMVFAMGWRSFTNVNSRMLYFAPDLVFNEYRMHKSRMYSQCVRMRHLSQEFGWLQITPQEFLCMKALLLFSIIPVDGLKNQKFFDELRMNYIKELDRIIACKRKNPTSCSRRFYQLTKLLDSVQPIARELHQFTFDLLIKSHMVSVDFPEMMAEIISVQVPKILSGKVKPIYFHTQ

Assay [6] shares this target. Description: qHTS assay to identify small molecule agonists of the androgen receptor (AR) signaling pathway (AID 743036; active = well fitted activation curve with a large enough effect in the signal ratio in the repeat runs, with a control signal flat, not every such curve was filed as active; the % refers to the signal ratio). The procedure, abridged: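 Quantitative HTS of the Tox21 10K library in HEK293 cells bearing a stably integrated UAS-controlled beta-lactamase reporter. Compound exposure lasted 16 h at 37C. Reporter activity was detected by FRET substrate fluorescence after 2 h at room temperature.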

Assay [7] shares this target. Description: qHTS assay to identify small molecule agonists of the androgen receptor (AR) signaling pathway using the MDA cell line (AID 743040; note: nearly all actives have a fitted effect of over 20% in size). Put shortly: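 MDA-kb2 breast carcinoma cells carrying MMTV-luciferase (responsive to AR and GR), plated 5 h then treated 16 h with compounds at 37C, 0% CO2. Read-out was ONE-Glo luminescence after 30 min at room temperature.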

Assay [8] is described as follows: qHTS assay to identify small molecule antagonists of the androgen receptor (AR) signaling pathway using the MDA cell line - cell viability counter screen (AID 743041; note: nearly all actives have a fitted effect of over 45% in size). The procedure, abridged: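 MDA-kb2 AR-luc cells (MMTV-luciferase, AR/GR responsive) treated with compounds plus R1881 agonist for 16 h at 37C. CellTiter-Fluor added at 15.5 h; fluorescence read after 30 min in the same wells.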

The nature of assay [9]: qHTS assay to identify small molecule antagonists of the thyroid receptor (TR) signaling pathway - cell viability counter screen (AID 743064). Note: nearly all actives have a fitted effect of over 50% in size. The procedure, abridged:
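Rat GH3 pituitary tumor cells stably expressing two TR response elements driving luciferase were plated, rested 4 h, then dosed with library compounds and T3 (1 nM final). After 23.5 h at 37 °C, CellTiter-Fluor was added for 30 min and fluorescence recorded.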

Assay [10] can be described thus: qHTS assay to identify small molecule antagonists of the thyroid receptor (TR) signaling pathway (AID 743065). Note: series mostly up to about 70 µM; nearly all actives have a fitted effect of over 55% in size. Put shortly: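 GH3.TRE-Luc rat pituitary cells (two TREs driving luciferase) were dosed with compound, then stimulated with 1 nM T3 (final) for 23.5 h at 37 C. ONE-Glo luminescence was the read-out, with CellTiter-Fluor fluorescence as the cytotoxicity counter-screen.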

For assay [11], the system named is thyroid hormone receptor (rat, GH3 cells). Put plainly: qHTS assay to identify small molecule agonists of the thyroid receptor (TR) signaling pathway (AID 743066; calls by dose curve).
For assay [12], the target named is Estrogen receptor (Homo sapiens) (UniProt P03372). Put plainly: qHTS assay to identify small molecule antagonists of the estrogen receptor alpha (ER-alpha) signaling pathway (AID 743069; active = well fitted curve in the direction sought with a large enough effect in the signal ratio in the repeat runs, not every such curve was filed as active; the % refers to the signal ratio). Put shortly:
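HEK293 ER-alpha-UAS-bla GripTite cells, held overnight in 2% charcoal-stripped FBS, 5,000 cells/well, preincubated 4 h, then compound plus 17beta-estradiol for 18 h at 37C. Beta-lactamase read by LiveBLAzer B/G FRET substrate, 2 h at room temperature.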

Assay [13] can be described thus: qHTS assay to identify small molecule antagonists of the estrogen receptor alpha (ER-alpha) signaling pathway - cell viability counter screen (AID 743074; calls by dose curve;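 note: HEK293 cells carrying ER-alpha-UAS-bla reporter stimulated with 17beta-estradiol; nearly all actives have a fitted effect of over 45% in size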).
Assay [14] has as its target Estrogen receptor (Homo sapiens) (UniProt P03372). Description: qHTS assay to identify small molecule agonists of the estrogen receptor alpha (ER-alpha) signaling pathway (AID 743075; calls by dose curve).
The target is the same in assay [15]. Description: qHTS assay to identify small molecule agonists of the estrogen receptor alpha (ER-alpha) signaling pathway using the BG1 cell line (AID 743079). Note: nearly all actives have a fitted effect of over 20% in size.
Assay [16] in a line: qHTS assay to identify small molecule antagonists of the estrogen receptor alpha (ER-alpha) signaling pathway using the BG1 cell line (AID 743080; calls by dose curve;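 note: BG1 cells stimulated with 17beta-estradiol alongside compound; series mostly up to about 70 µM; nearly all actives have a fitted effect of over 25% in size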). Put shortly: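 Luciferase inhibition measured with ONE-Glo after 30 min at RT in BG1Luc4E2 cells given test compounds and 17beta-estradiol for 21.5 h at 37 C; CellTiter-Fluor viability read in the same wells beforehand.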
Assay [17] is described as follows: qHTS assay to identify small molecule antagonists of the estrogen receptor alpha (ER-alpha) signaling pathway using the BG1 cell line - cell viability counter screen (AID 743081).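 Note: compound given together with 17beta-estradiol as the ER stimulus; series mostly up to about 70 µM; nearly all actives have a fitted effect of over 45% in size.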
Assay [18] has as its target Aromatase (Homo sapiens) (UniProt P11511). Put plainly: qHTS assay to identify aromatase inhibitors (AID 743083). Note: series mostly up to about 70 µM; nearly all actives have a fitted effect of over 55% in size.
Assay [19] in a line: qHTS assay to identify aromatase inhibitors - cell viability counter screen (AID 743084).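 Note: cells stimulated with testosterone during compound exposure; nearly all actives have a fitted effect of over 55% in size.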
A short description of assay [20]: qHTS assay to identify small molecule antagonists of the glucocorticoid receptor (GR) signaling pathway - cell viability counter screen (AID 720693). Note: nearly all actives have a fitted effect of over 55% in size.

Sequence of Estrogen receptor (Homo sapiens) (P03372 whole entry, looked up): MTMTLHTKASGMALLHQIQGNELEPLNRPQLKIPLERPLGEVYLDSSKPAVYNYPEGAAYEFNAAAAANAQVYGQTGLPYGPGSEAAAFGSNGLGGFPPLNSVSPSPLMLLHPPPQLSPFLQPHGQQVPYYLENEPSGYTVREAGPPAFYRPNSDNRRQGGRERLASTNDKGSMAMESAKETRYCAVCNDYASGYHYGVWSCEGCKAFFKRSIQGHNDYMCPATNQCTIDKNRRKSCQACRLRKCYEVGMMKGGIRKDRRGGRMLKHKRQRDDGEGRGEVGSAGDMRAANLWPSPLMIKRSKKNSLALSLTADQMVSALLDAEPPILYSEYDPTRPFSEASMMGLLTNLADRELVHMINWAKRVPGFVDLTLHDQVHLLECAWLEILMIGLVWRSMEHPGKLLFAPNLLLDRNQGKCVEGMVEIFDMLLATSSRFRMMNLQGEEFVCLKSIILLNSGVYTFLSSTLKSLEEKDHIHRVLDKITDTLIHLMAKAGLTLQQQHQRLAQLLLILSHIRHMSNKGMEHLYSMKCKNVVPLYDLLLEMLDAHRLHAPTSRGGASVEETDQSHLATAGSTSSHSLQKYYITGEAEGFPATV
Sequence of Aromatase (Homo sapiens) (P11511 whole entry, looked up): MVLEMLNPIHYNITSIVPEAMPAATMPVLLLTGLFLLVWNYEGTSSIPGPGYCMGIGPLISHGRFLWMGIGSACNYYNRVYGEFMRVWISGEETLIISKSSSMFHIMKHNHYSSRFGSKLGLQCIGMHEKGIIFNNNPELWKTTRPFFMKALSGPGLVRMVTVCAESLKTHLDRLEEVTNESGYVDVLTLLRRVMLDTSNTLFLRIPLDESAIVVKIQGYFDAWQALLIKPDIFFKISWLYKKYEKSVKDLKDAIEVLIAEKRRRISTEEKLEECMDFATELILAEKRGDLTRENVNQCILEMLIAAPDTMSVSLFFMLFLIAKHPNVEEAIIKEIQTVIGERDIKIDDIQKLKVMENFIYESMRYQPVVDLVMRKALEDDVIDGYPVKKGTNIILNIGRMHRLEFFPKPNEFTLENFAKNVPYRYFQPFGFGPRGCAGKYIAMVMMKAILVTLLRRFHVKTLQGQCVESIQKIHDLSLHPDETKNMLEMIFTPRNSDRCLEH

As to `CC1=NN(c2cccc(S(=O)(=O)O)c2)C(=O)C1`, the Potency result in [1], in assay [2], in [3], in assay [5], in assay [7] and in assay [8] was “inactive” each time. Further, the Potency entry in [9], in assay [10], in assay [12], in assay [13], in assay [14] and in assay [15] was “inactive” each time. Further, the Potency entry in assay [16] and in [19] was “inactive” each time. Further, the compound was called inactive in [4], in assay [6], in assay [11], in [17] and in assay [18].
For the compound `C=C(C)C(=O)OCCOCCOCCOCCOC(=O)C(=C)C`, the result in assay [20], in assay [4], in assay [11], in [17] and in assay [18] was inactive. Also, the Potency result in [2], in assay [8], in [9], in assay [10], in assay [13] and in assay [19] was “inactive” each time.
For `NC(=O)N[C@@H](CCC(=O)O)C(=O)O`, the Potency entry in [1], in assay [3], in assay [8], in [9], in [10] and in assay [13] was “inactive” each time. Further, the result in assay [4], in assay [11] and in [17] was inactive.
With `c1ccc(CCc2ccccc2)cc1`, the outcome in assay [20], in [4], in [11], in assay [17] and in assay [18] was inactive. The Potency result in assay [2], in [3], in [8], in assay [9], in [10] and in [13] was “inactive” in each case. The Potency entry in assay [19] was “inactive”.
Take `CCOC(=O)CCC(=O)OCC`: the compound was called inactive in [20], in [4], in assay [11], in assay [17] and in [18]. For the same compound, in assay [2], the Potency is 68.5 µM (active). The Potency result in [8], in assay [10], in assay [12], in assay [13], in assay [14] and in assay [15] was “inactive” each time. Also, the Potency result in assay [16] and in assay [19] was “inactive” each time.
As to `O=C(O)c1cn(C2CC2)c2cc(N3CCNCC3)c(F)cc2c1=O`, the outcome in assay [20], in assay [4], in assay [11] and in assay [17] was inactive. The Potency entry in assay [8], in assay [9], in assay [10], in [12], in assay [13] and in [14] was “inactive” in each case. Also, the Potency entry in [15], in assay [16] and in assay [19] was “inactive” throughout.
On to `Cc1ncc(COP(=O)(O)O)c(C=O)c1O`, for which the call in [20], in assay [4], in [11], in assay [17] and in assay [18] was inactive. In addition, the Potency result in [3], in assay [8], in assay [9], in assay [12], in assay [14] and in [15] was “inactive” throughout.
Take `NC(N)=NCCN1CCCCCCC1`: the result in [20], in assay [4], in assay [11], in assay [17] and in assay [18] was inactive. Besides, the Potency result in assay [8], in assay [9], in assay [10], in [13], in assay [16] and in assay [19] was “inactive” each time.
For `CCC(C)(CN(C)C)OC(=O)c1ccccc1` (centres undefined), the result in [20], in assay [4], in assay [11], in assay [17] and in assay [18] was inactive. Further, the Potency result in assay [8], in [9], in [10], in [13] and in assay [19] was “inactive” each time.
As for `O=[N+]([O-])c1ccc(/C=N\O)o1`, the outcome in assay [20], in assay [4], in assay [11], in [17] and in assay [18] was inactive. The Potency result in assay [8], in assay [9], in [10], in assay [12], in assay [13] and in [14] was “inactive” throughout. The Potency result in assay [15], in [16] and in assay [19] was “inactive” in each case.
